A word on the AC50: it is the concentration at which the activity in the assay is half-maximal.

SMILES strings stand for the structures. Activity calls are given as the source filed them. The calls were made as follows: active = hit-call score of the fitted dose curve at least 0.9, where 1 is the maximum; inactive = score below 0.9.

The source of these data is PubChem BioAssay (EPA / NIEHS).

The first assay is described as follows: CCTE_Simmons_MITO_basal_resp_rate: CCTE's HepG2 Seahorse XF Respirometric Screening Assay at Basal Respiratory State, Simmons Lab (AID 2284001). The settings on record: actives raise or lower the signal. In short, it runs like this: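 Basal-phase OCR of HepG2 cells on a Seahorse XF96, analysed by bidirectional fit relative to DMSO vehicle; chemicals at 7 concentrations, 125 nM–100 uM final; three biological replicates; fenpyroximate and 2,4-dinitrophenol positive controls.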
Turning to `COc1nc(NC(C)C)nc(NC(C)C)n1`, the AC50 was 32.6 µM (active).

For the compound `C#CCOS(=O)OC1CCCCC1Oc1ccc(C(C)(C)C)cc1` (configuration not stated), the AC50 was 15.5 µM (active).

Regarding `O=C(O)COc1nc(Cl)c(Cl)cc1Cl`, the call was inactive.

Take `Oc1ccccc1-c1ccccc1`: the compound was classed as inactive.

A further assay in a line: CCTE_Simmons_MITO_max_resp_rate: CCTE's HepG2 Seahorse XF Respirometric Screening Assay at Maximal Respiratory State [uncoupled], Simmons Lab (AID 2284002). The settings on record: actives raise or lower the signal. An outline of the steps: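 HepG2 oxygen consumption was read on a Seahorse XF96 after FCCP uncoupler injection, following test compound injection; 7 concentrations, 125 nM–100 uM final, three biological replicates. Bidirectional fitting against DMSO vehicle baseline.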
With `COc1nc(NC(C)C)nc(NC(C)C)n1`, the compound was classed as inactive.

Take `C#CCOS(=O)OC1CCCCC1Oc1ccc(C(C)(C)C)cc1` (configuration not stated): the AC50 is 11.3 µM (active).

`O=C(O)COc1nc(Cl)c(Cl)cc1Cl`: the compound was classed as inactive.

On to `Oc1ccccc1-c1ccccc1`, for which the call was inactive.

`C=CCC1=C(C)[C@@H](OC(=O)[C@@H]2[C@@H](C=C(C)C)C2(C)C)CC1=O`: the concentration at half-maximal activity (AC50) is 47.4 µM (active).

The nature of the next assay: CCTE_Simmons_MITO_inhib_resp_rate: CCTE's HepG2 Seahorse XF Respirometric Screening Assay at Inhibited Respiratory State [full ETC block], Simmons Lab (AID 2284006). The settings on record: actives raise or lower the signal. In short, it runs like this:
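OCR read-out in the inhibited phase following rotenone/antimycin A, after compound and FCCP injections, in HepG2 cells. Seven concentrations (125 nM to 100 uM final), three biological replicates, 6-min cycles over 72 min; DMSO baseline.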
Take `COc1nc(NC(C)C)nc(NC(C)C)n1`: the compound was called inactive.

With `C#CCOS(=O)OC1CCCCC1Oc1ccc(C(C)(C)C)cc1` (configuration not stated), the compound was called inactive.

For `O=C(O)COc1nc(Cl)c(Cl)cc1Cl`, the compound was classed as inactive.

On to `Oc1ccccc1-c1ccccc1`, for which the result was inactive.

Turning to `C=CCC1=C(C)[C@@H](OC(=O)[C@@H]2[C@@H](C=C(C)C)C2(C)C)CC1=O`, the call was inactive.

A short description of another assay: CCTE_Shafer_MEA_acute_firing_rate_mean: CCTE's Neural Acute Assay for Mean Firing Rate, Shafer Lab (AID 2284009).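 Also: analyzed for loss of signal so actives lower firing rate relative to DMSO.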
Conditions: not given
In short, it runs like this:
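Rat cortical neuron cultures matured to DIV 13 or 15, equilibrated 20 min at 37 C, then recorded 40 min for baseline. Compound (0.03-40 uM) added and a further 40 min recorded; percent change in mean firing rate calculated per well.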
As to `C#CCOS(=O)OC1CCCCC1Oc1ccc(C(C)(C)C)cc1` (configuration not stated), the AC50 was 9.48 µM (active).

As to `O=C(O)c1nc(Cl)ccc1Cl`, the result was inactive.

Consider `COC(=O)C(C)Oc1ccc(Oc2ccc(Cl)cc2Cl)cc1` (configuration not stated), for which the compound was called inactive.

In the case of `CCNc1nc(Cl)nc(NC(C)C)n1`, the compound was called inactive.

Consider `CNC(=O)ON=CC(C)(C)SC`, for which the call was inactive.

Take `Fc1ccc(Oc2ccnc3cc(Cl)cc(Cl)c23)cc1`: the result was inactive.

As to `C=CCC1=C(C)[C@@H](OC(=O)[C@@H]2[C@@H](C=C(C)C)C2(C)C)CC1=O`, the AC50 was 4.06 µM (active).

In the case of `COP(N)(=O)SC` (configuration not stated), the compound was classed as inactive.

For `COc1ccc(C(c2ccc(OC)cc2)C(Cl)(Cl)Cl)cc1`, the compound was classed as inactive.

On to `CC(Oc1ccc(Cl)cc1Cl)C(=O)O` (configuration not stated), for which the outcome was inactive.

As for `CCOP(=S)(OCC)SCn1c(=O)oc2cc(Cl)ccc21`, the compound was called inactive.

For the compound `Cc1c(F)c(F)c(COC(=O)C2C(/C=C(\Cl)C(F)(F)F)C2(C)C)c(F)c1F` (configuration not stated), the AC50 was 0.581 µM (active).

A further assay in a line: CCTE_Harrill_HTTr_Viability_MCF7: CCTE's 6-hour Cell Viability Assessment for the High-Throughput Transcriptomics (HTTr) Platform, in MCF-7 cells cultured in DMEM + 10% fetal bovine serum, Harrill Lab (AID 2284010).
Conditions: not given
In short, it runs like this:
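PI exclusion, high-content imaging; 8-pt dilution series, 6 h exposure; bidirectional fit vs DMSO (neg. ctrl/baseline); gain of signal = loss of membrane integrity.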
As to `COc1nc(NC(C)C)nc(NC(C)C)n1`, the outcome was inactive.

In the case of `C#CCOS(=O)OC1CCCCC1Oc1ccc(C(C)(C)C)cc1` (configuration not stated), the outcome was inactive.

Regarding `O=C(O)c1nc(Cl)ccc1Cl`, the outcome was inactive.

In the case of `CC(C)C1(C)N=C(c2nc3ccccc3cc2C(=O)O)NC1=O` (configuration not stated), the result was inactive.

Consider `COC(=O)C(C)Oc1ccc(Oc2ccc(Cl)cc2Cl)cc1` (configuration not stated), for which the outcome was inactive.

Consider `CCNc1nc(Cl)nc(NC(C)C)n1`, for which the result was inactive.

Turning to `CCNc1nc(Cl)nc(NCC)n1`, the result was inactive.

Take `CCOC(=O)C(Cl)Cc1cc(-n2nc(C)n(C(F)F)c2=O)c(F)cc1Cl` (configuration not stated): the outcome was inactive.

With `CNC(=O)ON=CC(C)(C)SC`, the result was inactive.

As to `CCCCOC(=O)c1ccccc1C(=O)OCCCC`, the outcome was inactive.

As for `Fc1ccc(Oc2ccnc3cc(Cl)cc(Cl)c23)cc1`, the outcome was inactive.

For the compound `CCCCC(CC)COC(=O)c1ccccc1C(=O)OCC(CC)CCCC` (configuration not stated), the outcome was inactive.

On to `COc1cnc(OC)n2nc(NS(=O)(=O)c3c(OCC(F)F)cccc3C(F)(F)F)nc12`, for which the result was inactive.

As for `COC(=O)C=C(C)OP(=O)(OC)OC`, the outcome was inactive.

In the case of `O=C(O)COc1nc(Cl)c(Cl)cc1Cl`, the result was inactive.

For the compound `Oc1ccccc1-c1ccccc1`, the result was inactive.

On to `COC(=O)c1ccccc1C(=O)OC`, for which the result was inactive.

With `C=CC1(C)OC(=O)N(c2cc(Cl)cc(Cl)c2)C1=O` (configuration not stated), the outcome was inactive.

As for `C=CCC1=C(C)[C@@H](OC(=O)[C@@H]2[C@@H](C=C(C)C)C2(C)C)CC1=O`, the outcome was inactive.

On to `COP(N)(=O)SC` (configuration not stated), for which the outcome was inactive.

Take `COc1ccc(C(c2ccc(OC)cc2)C(Cl)(Cl)Cl)cc1`: the outcome was inactive.

Regarding `CCOc1cc(Oc2ccc(C(F)(F)F)cc2Cl)ccc1[N+](=O)[O-]`, the outcome was inactive.

For `CNC(=S)S`, the outcome was inactive.

Turning to `CC(Oc1ccc(Cl)cc1Cl)C(=O)O` (configuration not stated), the result was inactive.

Turning to `CCOP(=S)(OCC)SCn1c(=O)oc2cc(Cl)ccc21`, the outcome was inactive.

As for `Cc1c(F)c(F)c(COC(=O)C2C(/C=C(\Cl)C(F)(F)F)C2(C)C)c(F)c1F` (configuration not stated), the outcome was inactive.
